Among the data in the supplement of paper PMC9492666 are relative cell viability values, retold here.
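Further: breast cancer cell viability read out with the CCK-8 kit after co-treatment of each compound with the ferroptosis inducer RSL3.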

For this assay, the system named is MDA-MB-231. In words: relative cell viability, compound + RSL3, vs DMSO (fraction of DMSO control); higher = less growth inhibition. As to conditions: 72 h.
In the case of `COc1ccc(C2(CNC(=O)c3ccc(NC(=O)c4ccco4)cc3)CCOCC2)cc1` + COC(=O)c1ccc([C@H]2c3[nH]c4ccccc4c3C[C@H](C(=O)OC)N2C(=O)CCl)cc1 [RSL3], the relative cell viability was 0.49.

On to `O=C(c1ccc(-c2nc3ccc(F)cc3o2)cc1)N1CCN(C(=O)C2(O)CC2)CC1` + COC(=O)c1ccc([C@H]2c3[nH]c4ccccc4c3C[C@H](C(=O)OC)N2C(=O)CCl)cc1 [RSL3], for which the relative cell viability stood at 0.683.

In the case of `O=C(O)CC[C@H](O)C(=O)O` [L-2-Hydroxyglutaric acid disodium] + COC(=O)c1ccc([C@H]2c3[nH]c4ccccc4c3C[C@H](C(=O)OC)N2C(=O)CCl)cc1 [RSL3], the relative cell viability came out at 0.76.

Take `C/C=C(\CC[C@@H](C)[C@H]1CC[C@H]2[C@@H]3CC=C4C[C@@H](O)CC[C@]4(C)[C@H]3CC[C@]12C)C(C)C` [Fucosterol] + COC(=O)c1ccc([C@H]2c3[nH]c4ccccc4c3C[C@H](C(=O)OC)N2C(=O)CCl)cc1 [RSL3]: the relative cell viability was 0.694.

With `C[C@H](CCC(=O)O)[C@H]1CC[C@H]2[C@@H]3CC[C@@H]4C[C@H](O)CC[C@]4(C)[C@H]3CC[C@]12C` [Lithocholic acid] + COC(=O)c1ccc([C@H]2c3[nH]c4ccccc4c3C[C@H](C(=O)OC)N2C(=O)CCl)cc1 [RSL3], the relative cell viability came to 0.649.

With `COC(=O)/C=C/c1cccc(N(Cc2ccc(-c3ccc(N(C)C)cc3)cc2)C(=O)C2CCCCC2)c1` [Fexaramine] + COC(=O)c1ccc([C@H]2c3[nH]c4ccccc4c3C[C@H](C(=O)OC)N2C(=O)CCl)cc1 [RSL3], the relative cell viability was 0.601.

For the compound `O=C(CN1CCN(C(=O)c2ccco2)CC1)Nc1cc(C(F)(F)F)ccc1Cl` + COC(=O)c1ccc([C@H]2c3[nH]c4ccccc4c3C[C@H](C(=O)OC)N2C(=O)CCl)cc1 [RSL3], the relative cell viability stood at 0.373.

As to `COc1ccc2[nH]cc(CCNC(C)=O)c2c1` [Melatonine] + COC(=O)c1ccc([C@H]2c3[nH]c4ccccc4c3C[C@H](C(=O)OC)N2C(=O)CCl)cc1 [RSL3], the relative cell viability is 0.465.

Regarding `COP(=O)(OC)OC(c1ccc(Cl)cc1)P(=O)(OC)OC` (configuration not stated) [Mifobate] + COC(=O)c1ccc([C@H]2c3[nH]c4ccccc4c3C[C@H](C(=O)OC)N2C(=O)CCl)cc1 [RSL3], the relative cell viability was determined as 0.669.

As to `COc1c(/C=C/C(=O)c2ccc(O)cc2)ccc(O)c1CC=C(C)C` + COC(=O)c1ccc([C@H]2c3[nH]c4ccccc4c3C[C@H](C(=O)OC)N2C(=O)CCl)cc1 [RSL3], the relative cell viability is 0.585.

For `CSc1ccc(C(=O)/C=C/c2cc(C)c(OC(C)(C)C(=O)O)c(C)c2)cc1` [Elafibranor] + COC(=O)c1ccc([C@H]2c3[nH]c4ccccc4c3C[C@H](C(=O)OC)N2C(=O)CCl)cc1 [RSL3], the relative cell viability came to 0.685.

On to `O=c1c(O[C@@H]2O[C@H](CO)[C@@H](O)[C@H](O)[C@H]2O)c(-c2ccc(O)cc2)oc2cc(O)cc(O)c12` [Astragalin] + COC(=O)c1ccc([C@H]2c3[nH]c4ccccc4c3C[C@H](C(=O)OC)N2C(=O)CCl)cc1 [RSL3], for which the relative cell viability stood at 0.645.

`COC(=O)CN(c1ccc(CN(c2ccc(OCc3ccc(C)cc3)c(C(=O)OC)c2)S(=O)(=O)Cc2ccccc2)cc1)S(C)(=O)=O` + COC(=O)c1ccc([C@H]2c3[nH]c4ccccc4c3C[C@H](C(=O)OC)N2C(=O)CCl)cc1 [RSL3]: the relative cell viability is 0.626.

On to `C[N+](C)(C)CC(O)CC(=O)[O-]` (stereo not drawn) [L(-)-Carnitine] + COC(=O)c1ccc([C@H]2c3[nH]c4ccccc4c3C[C@H](C(=O)OC)N2C(=O)CCl)cc1 [RSL3], for which the relative cell viability came out at 0.523.

On to `CC1=C(/C=C/C(C)=C/C=C/C(C)=C/C=C/C=C(C)/C=C/C=C(C)/C=C/C2=C(C)C(=O)[C@@H](O)CC2(C)C)C(C)(C)C[C@H](O)C1=O` [Astaxanthin] + COC(=O)c1ccc([C@H]2c3[nH]c4ccccc4c3C[C@H](C(=O)OC)N2C(=O)CCl)cc1 [RSL3], for which the relative cell viability turned out to be 0.689.

`O=C(O)/C=C/c1ccc(O)c(O)c1` [Caffeic Acid] + COC(=O)c1ccc([C@H]2c3[nH]c4ccccc4c3C[C@H](C(=O)OC)N2C(=O)CCl)cc1 [RSL3]: the relative cell viability was determined as 0.426.

With `O=C(O)c1cc2c(Cl)c(N3CCN(S(=O)(=O)c4c(Cl)cccc4Cl)CC3)ccc2o1` [Vonafexor] + COC(=O)c1ccc([C@H]2c3[nH]c4ccccc4c3C[C@H](C(=O)OC)N2C(=O)CCl)cc1 [RSL3], the relative cell viability was determined as 0.745.
